# Bioassay records as filed in PubChem.
# VP16 counter: VP16 counterscreen qHTS for inhibitors of ROR gamma transcriptional activity. Drosophila S2 Gal4-VP16 UAS-luciferase, luminescence, 20 h. Potency, µM (doses to about 53.6 µM), inactives show at the top dose activity, negative = inhibition, most hits filed as inhibitors. 3.5% of 310,000 active;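 further: Gal4-VP16 expression switched on by copper sulfate through the metallothionein promoter; on the % scale 0 is the no-effect control and ±100 the full control effect; nearly all actives have a fitted effect of over 50% in size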
# Mito fusion act: qHTS Assay for Small Molecule Inhibitors of Mitochondrial Division or Activators of Mitochondrial Fusion; S. cerevisiae fusion-defective mutant growth rescue, CellTiterGlo 48 h; Potency, µM (highest dose often 46.1 µM), for inactives: at the highest dose growth rescue (activation), actives largely listed as activators; 0.23% of 320,000 active; further: % of control where 0% means no effect; nearly all actives have a fitted effect of over 45% in size
#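 Luminescent cell viability in 1536-well qHTS format served as the measure of rescued growth in ts fusion-mutant S. cerevisiae cultured on non-fermentable YPEG for 48 hours at 37C.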
# uPA generation: qHTS for Inhibitors of Cell Surface uPA Generation; Potency, µM (doses to about 38.3 µM), for the others: top-dose activity change, negative = inhibition, hits mostly inhibitors; 0.31% of 330,000 active; cell surface uPA generation assay, qHTS; active means well fitted inhibition curve with a large enough effect; inconclusive means small, poorly fitted or top-dose-only effect; inactive means no such curve, though single readings can be large or run the other way; tested in mouse RAW 264.7 cells; further: on the % scale 0 is the no-effect control and ±100 the full control effect; nearly all actives have a fitted effect of over 55% in size
# RORg inh: qHTS for inhibitors of ROR gamma transcriptional activity | Nuclear receptor ROR-gamma (Mus musculus), P51450 | Drosophila S2 Gal4-RORgamma UAS-luciferase reporter, 20 h | Potency, µM (doses to about 53.6 µM), for inactives: at the highest dose activity change, negative = inhibition, usual class: inhibitors | 5.4% of 310,000 active | AID 2551, 2010; further: on the % scale 0 is the no-effect control and ±100 the full control effect; nearly all actives have a fitted effect of over 60% in size
# Target sequence (P51450 whole entry, looked up, the tested form may be a part): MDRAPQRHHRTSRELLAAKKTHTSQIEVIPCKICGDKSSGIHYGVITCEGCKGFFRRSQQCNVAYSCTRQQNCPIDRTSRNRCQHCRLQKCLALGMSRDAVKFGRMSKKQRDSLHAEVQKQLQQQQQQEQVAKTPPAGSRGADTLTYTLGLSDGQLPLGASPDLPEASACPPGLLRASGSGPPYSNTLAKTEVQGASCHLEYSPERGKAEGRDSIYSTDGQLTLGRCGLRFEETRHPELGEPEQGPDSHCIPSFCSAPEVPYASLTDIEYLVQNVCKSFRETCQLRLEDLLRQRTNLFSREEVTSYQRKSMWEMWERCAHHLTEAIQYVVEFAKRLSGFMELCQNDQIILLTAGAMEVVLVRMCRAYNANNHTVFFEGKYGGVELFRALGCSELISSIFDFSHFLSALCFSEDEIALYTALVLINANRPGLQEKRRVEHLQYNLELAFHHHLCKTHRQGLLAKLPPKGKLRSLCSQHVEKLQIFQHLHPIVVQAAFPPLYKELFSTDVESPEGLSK
#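 Schneider cells (Drosophila), stable Gal4 DBD–ROR gamma + UAS-luc; 1 hr cmpd preincubation; Cu2+ induction 700 uM final; 20 hr ambient; luminescence.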
# a7 integrin act: qHTS for Activators of Integrin-Mediated Alleviation for Muscular Dystrophy. alpha7betagal myoblasts, beta-gal FDG fluorescence, 48 h. Potency, µM (doses to about 38.3 µM), for the others: top-dose activation, actives largely listed as activators. 0.064% of 350,000 active. AID 624291, 2012;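 further: 100% = response of the positive control SU9516; nearly all actives have a fitted effect of over 60% in size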
#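 Alpha7betagal+/- myoblasts (passage 13) were plated 16-24 hr, then exposed to compounds (1:260 dilution of DMSO stock) for 48 hours at 37C. After MPER lysis, β-galactosidase reporter activity was read as FDG fluorescence (ex 480/em 540) after 30 minutes.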
# BCR signal inh: qHTS Assay to Find Inhibitors of Chronic Active B-Cell Receptor Signaling | ABC-DLBCL IkBa-CBG/CBR reporter, luminescence ratio, 4 h | Potency, µM (titrated, usually from 46.1 µM), without a hit: at the top dose activity change, negative = inhibition, actives largely listed as inhibitors | 0.05% of 340,000 active | AID 493014, 2011; active means well fitted inhibition curve with a large enough effect in the signal ratio, with a control signal flat, not every such curve was filed as active; inconclusive means small, poorly fitted or top-dose-only effect, or effect the other way, or a change in a side signal; the % refers to the signal ratio;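 further: plate controls were basal doxycycline-induced cells for no effect and cells given 10 µM MG132 for full effect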
#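 Cell line TMD8 (human ABC DLBCL), stably expressing tet-inducible CBG68-IkBa fusion and CBR; IMDM/0.5% FBS; cpd up to 46 uM; dox induction, 4 h, 37C/5% CO2; dual luminescence; green/red ratio; MG132 control.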
# * = called active by the depositor; u = inconclusive; x = not tested or not shown; [ ] = dose if it differs, or a comment. Most compounds without a hit are left out; they make up all but 5.5% or so of the library. Unless noted, the call rests on the fitted dose curve; in most records, active means well fitted curve in the direction sought with a large enough effect; inconclusive means small, poorly fitted or top-dose-only effect, or another doubt; inactive means no such curve, though single readings can be large; an effect the other way counts as inactive or inconclusive. Potency means the concentration at half of the fitted maximal effect.
SMILES,VP16 counter,Mito fusion act,uPA generation,RORg inh,a7 integrin act,BCR signal inh
O=C1CC(c2ccccc2)CC(O)=C1C=NCCc1ccccc1 (stereo not given),18%,-4%,0%,-1%,17%,0%
C/C(=N\NC(=S)NCc1ccccc1)c1cccc(Br)c1,2%,16%,2%,u,8%,8%
O=c1c2ccccc2[nH]c(=S)n1Cc1ccccc1,5µM*,-12%,-2%,4µM*,-19%,-2%
CCN(CC)c1ccc(C(=O)OCC(=O)Nc2cc3oc4ccccc4c3cc2OC)cc1,-1%,-6%,2%,-15%,16%,1%
COc1ccccc1NC(=O)COc1coc(CN2CCN(c3ccccc3)CC2)cc1=O,x,6%,9%,x,-6%,u
COc1ccc(Oc2ncc3nc(C)c(=O)n(Cc4cccc(OC)c4)c3n2)cc1,-3%,x,x,-9%,x,x
CC(C)(C)OC(=O)[C@H](Cc1ccccc1)NC(=O)c1nc[nH]c1C(=O)N1CCN(c2ccccc2)CC1,u,12%,-14%,-12%,-3%,-1%
CCC(C)(C)C1CCc2[nH]nc(C(=O)N/N=C(\C)c3ccco3)c2C1 (stereo not given),u,23%,-6%,u,-18%,-16%
COc1cccc(/C(C)=N/N=C(\C)c2cccc(OC)c2)c1,21%,-6%,-4%,u,15%,u
CCCn1c(C(C)NS(=O)(=O)c2ccccc2)n[nH]c1=S (stereo not given),-6%,-2%,9%,10µM*,0%,-1%
CCC(C(=O)Nc1nccs1)(C(F)(F)F)C(F)(F)F,7.9µM*,-1%,x,7.1µM*,7%[7.66 µM],1%
CN1[C@@H]2CC[C@H]1CC(OC(=O)[C@@H](CO)c1ccccc1)C2 (stereo not given in full),-4%[17 µM],x,x,4%[16.9 µM],x,x
COc1ccc(/C=C/C2=CC(C)(C)NC(=S)N2)cc1,2.5µM*,19%,x,1.3µM*,-22%,u
CC(=O)Nc1cc(C(=O)Nc2ccc3c(c2)N(C)C(=O)c2ccccc2S3)ccc1C,x,x,x,x,x,-11%
CCOC(=O)c1cc(OC(=O)c2cccc(Cl)c2)n(-c2ccccc2)n1,x,-8%,x,x,x,14%
O=C(N/C(=C/c1ccco1)C(=O)N1CCOCC1)c1ccccc1Br,5%,-1%,6%,-17%,9%,0%
NC(=O)C1CCN(C(=O)c2cc3c(s2)CCCC3)CC1,x,12%,1%,x,0%,-8%
Cc1cccc(NC(=O)c2cc(NC(=O)c3ccco3)ccc2Cl)n1,0%,4%,-11%,39%,-1%,23µM*
COc1ccc(NC(=O)CCS(=O)(=O)c2cccc3nonc23)cc1Cl,14%,3%,2%,-9%,39%,-3%
O=C(N/N=C/c1cc([N+](=O)[O-])ccc1O)c1ccc2c(c1)OCCO2,1.4µM*,-1%,-6%,0.63µM*,5%,0%
CCN(C(=S)Nc1cc(S(=O)(=O)N2CCOCC2)ccc1Cl)c1cccc2ccccc12,22µM*,u,6%,u,-17%,-2%
Cc1ccc(/C=N/Nc2ccnc3cc(Cl)ccc23)c(C)c1,8.9µM*,-26%,-28%,u,-24%,u
CCCN1CNc2c(c(=O)[nH]c(=S)n2CCc2ccccc2)C1,-2%,-1%,-6%,-9%,-19%,7%
CCOCCn1c(N2CCCN(C)CC2)nc2ccccc21,-5%,x,x,-1%,x,x
CCN(CC)c1ccc(/C=N/NC(=O)Cc2cccs2)c(O)c1,0.56µM*,1%,-19%,0.18µM*,7%,-2%
SMILES,VP16 counter,Mito fusion act,uPA generation,RORg inh,a7 integrin act,BCR signal inh
O=C(Nc1ccc(Cc2ccncc2)cc1)c1ccc(S(=O)(=O)N2CCCC2)cc1,11µM*,-2%,-3%,u,0%,0%
O=C1NC(c2ccc(Cl)cc2)Nc2ccccc21 (stereo not given),4%,17%,3%,u,23%,-16%
COc1ccc2oc(=O)c(C(=O)Nc3ccccc3O)cc2c1,u,1%,-27%,8.9µM*,2%,u
Cc1ccc(C(=O)Nc2cnc3ccccc3c2)cc1,2.8µM*,-3%,-7%,3.2µM*,4%,u
COc1ccc(CNc2cc(C)nc3ncnn23)c(OC)c1,11µM*,-7%,x,-23%,0%,u
CCC(C)C(NC(=O)OC(C)(C)C)C(=O)NC1COC2CC(n3ccc(NC(C)=O)nc3=O)OC12 (stereo not given),-3%,x,x,-14%,x,x
N#Cc1ccc[n+](CC(=O)c2ccc(NC(=O)c3ccccc3)cc2)c1,2%,-3%,7%,15%,-1%,-1%
CC1CN(C(=O)c2cc(S(=O)(=O)N3CCN(c4ccccc4)CC3)ccc2Cl)CC(C)O1 (stereo not given),x,9%,-6%,x,-31%,4%
CC(=O)OCCBr,-5%,x,x,0%,x,x
Cc1cccc(-c2cccc(-c3cc(=O)oc4cc5c(cc34)OCO5)c2)c1,-8%,x,x,15%,x,x
Cc1cccc(N(CC(=O)NC2CCCC2)C(=O)c2csnn2)c1C,1%,0%,0%,-5%,3%,-1%
COc1cc(C2C(=O)N(C3CCCCC3)CC(=O)N2C2CCCC2)ccc1OC(C)C (stereo not given),x,x,x,x,x,-2%
COc1ccc(/C=C/C(=O)c2ccc([N+](=O)[O-])o2)cc1OC,x,-31%,2.5µM*,x,-42%,u
CCOC(=O)c1ccc(NC(=O)CSc2nnc(CCc3ccc(C)o3)n2-c2ccccc2)cc1,14µM*,-3%,-4%,u,1%,10%
O=C(NCc1cccnc1)/C(=C\c1ccc(-c2cccc(Cl)c2)o1)S(=O)(=O)c1ccccc1,13µM*,0%,u,u,-61%,u
O=[N+]([O-])c1ccc(S(=O)(=O)N/N=C/c2ccsc2)cc1,20%,-3%,1%,-13%,-9%,-6%
CCc1ccc(OCC(=O)NNC(=S)NC(=O)C2CCCCC2)c(Br)c1,-22%,-3%,10%,10µM*,0%,0%
CCOC(=O)c1cnn(-c2nc3sc4c(c3c(=O)[nH]2)CCCC4)c1N,0.79µM*,-9%,x,0.56µM*,x,u
[NH-]c1ncnc2c1N=C[N+]2=CC=CCO,12%,8%,16%,2%,5%,0%
COC(=O)c1ccccc1NC(=S)NC(=O)C1CCCCC1,u,-7%,1%,13µM*,3%,1%
